Anthrax LF prot: anthrax lethal factor protease inhibition | P15917 | multiplex microsphere protease cleavage assay, LF | inhibition, % at 10 µM | 360,000 compounds, 0.12% hits; further: plate controls were buffer without enzyme for full effect and enzyme alone for no effect
Autofluor counter: flagged as autofluorescent in microsphere protease counterscreen | compound autofluorescence counterscreen, microsphere flow cytometry; active compounds read high | fluorescence intensity (test concentration not listed) | 360,000 compounds, 3.1% hits; in the data active means fluorescence intensity above about 16000; inconclusive means no clear call, values can overlap the other calls
MazF activator: activators of E. coli MazEF toxin-antitoxin RNase; AID 504720; 350,000 compounds, 0.32% hits; activation, % at 20 µM; FAM/BHQ RNA-DNA oligo cleavage fluorescence, 5 h; P0AE70; in the data active means activation above about 50%
BoNT F protease: BoNT F light chain protease inhibition; Multiplex microsphere protease cleavage assay, flow cytometry; inhibition, % at 10 µM; 360,000 compounds, 0.22% hits; in the data active means inhibition above about 35%, passing the limit was not always enough; inconclusive means no clear call, values can overlap the other calls; further: plate controls were buffer without enzyme for full effect and enzyme alone for no effect
BoNT A protease: BoNT A light chain protease inhibition; multiplex microsphere protease substrate cleavage, flow cytometry; inhibition, % at 10 µM; 360,000 compounds, 0.17% hits; further: plate controls were buffer without enzyme for full effect and enzyme alone for no effect
* marks the source's active call; other numbers are inactive results; ? = inconclusive; · = not tested or not shown. A selection: hits, their analogues and other compounds. The true share with any hit is near 3.7%. Unless noted, no stated cut-off is given here; in the data, active means inhibition above about 30%; inconclusive means no clear call, values can overlap the other calls; inactive means below that.

SMILES	Anthrax LF prot	Autofluor counter	MazF activator	BoNT F protease	BoNT A protease
COc1ccccc1NC(=O)Nc1c(C)n(C)n(-c2ccccc2)c1=O	-5	21129*	-2	2	?
O=C(Nc1ccon1)c1cc2c(s1)CCCCCC2	-1	16721*	2	-4	?
Cc1nn(-c2ccccc2)c(N2CCCC2)c1/C=N/O	1	24403*	2	-6	-6
Cc1cccc(NC(=O)c2cc3n(n2)C(C(F)(F)F)CC(c2ccc4c(c2)OCO4)N3)c1 (stereo not given)	1	22193*	-2	1	3
CCN1C(=S)SC(=O)C1=C1C=C(C)N(Cc2ccco2)C(C)=C1	-4	3814	-9	-14	2
O=C(CCN1C(=O)/C(=C\c2cccs2)SC1=S)NC1=NCCS1	5	10667	10	4	4
CCOC(=O)COc1c(Br)cc(C2NC(=O)NC(C)=C2C(C)=O)cc1OC (stereo not given)	-2	15350	2	2	4
O=C(CN(C(=O)Cn1nnc(-c2ccc(F)cc2)n1)c1ccc(F)cc1)NC1CCCC1	2	3910	11	8	-2
Cc1cc(N2CC(C)OC(C)C2)nc2ccccc12 (stereo not given)	-6	4594	6	-6	1
COc1ccccc1C(=O)NCC[N+](C)(C)C	-3	6300	·	0	-1
O=C(Nc1cc(C(F)(F)F)ccc1N1CCOCC1)C1Cc2ccccc2CN1C(=O)c1ccco1 (stereo not given)	2	20221*	-7	-1	2
Cc1cc([N+](=O)[O-])nn1CC(=O)N1N=C(C(F)F)CC1(O)C(F)F (stereo not given)	-2	2469	4	-4	-1
CCN(CC(=O)NCc1cccs1)C(=O)Cc1ccc(Cl)c(Cl)c1	-5	3886	-4	3	0
Cc1ccc(S(=O)(=O)NCC(=O)N2CCCC2)cc1	2	16845*	-17	-2	?
COc1ccc(-c2nn3c(COc4ccccc4)nnc3s2)cc1OC	-4	17330*	8	-3	-2
CCOC(=O)C1CCN(C(=O)C(=O)c2cn(CC(=O)N3CCCCCC3)c3ccccc23)CC1	31*	8139	-40	17	44*
Fc1ccc(C(c2nnnn2C2CCCC2)N2CCc3ccccc32)cc1 (stereo not given)	-3	17043*	5	-5	-3
C=CCOC(=O)C1=C(C)NC(C)=C(C(=O)OCC=C)C1/C=C/c1ccccc1	-4	3810	-2	-6	0
CCN1CCN(C(=S)c2ccc(OCC(=O)Nc3ccc(OC)cc3)cc2)CC1	-3	3319	58*	-2	0
O=C(Nc1cccc(Cl)c1)c1ccc2c(c1)SC1=NS(=O)(=O)CCN12	-1	2461	136*	-3	0
CC(C)C(=O)N1CCN(c2nc(-c3ccc(Cl)cc3)cs2)CC1	2	2506	2	-4	-1
CC(=O)NC(c1ccccc1)c1nc(-c2ccccc2)cs1 (stereo not given)	-6	3805	·	-1	0
CCN(CCCNC(=O)c1c(C)cc(=O)oc1C)c1cccc(C)c1	-7	22991*	-2	2	1
CCOC(=O)c1cc(CC)sc1NC(=O)CN1CCN(C(=O)c2ccco2)CC1	0	4439	-8	-2	0
Cc1nn2c(Nc3ccc(F)cc3)c3c(nc2c1-c1ccccc1)CCC3	0	2263	12	-8	-1
SMILES	Anthrax LF prot	Autofluor counter	MazF activator	BoNT F protease	BoNT A protease
CCOC(=O)c1cc2c(nc1C)-c1cc(Cl)cc(Cl)c1OC2O (stereo not given)	0	2084	4	-2	0
CC(=O)Nc1cccc(NC(=O)Cc2cccs2)c1	-16	2961	9	-18	-1
O=C(COc1ccc(F)cc1)Nc1nnc(-c2ccncc2)s1	-4	18059*	-7	-8	-3
COc1ccc2c(c1)CCc1c(C(=O)N3CCOCC3)noc1-2	-18	18054*	3	16	12
CN(C(=O)COC(=O)c1ccc2c(c1)OCO2)c1c(N)n(Cc2ccccc2)c(=O)[nH]c1=O	-1	6283	3	-18	-3
COc1cc(C(=S)N2CCCC2)ccc1O	0	20063*	-1	2	2
Nc1c(-c2ccc(Cl)cc2)cnc2ncnn12	-1	23393*	-4	0	1
CC(=O)c1ccc(N2CCN(S(=O)(=O)c3c(C)[nH]c(C)c3C(=O)N3CCCCC3)CC2)cc1	1	3832	-2	8	4
CN1CCN(Cc2c(O)ccc3c(-c4ccccc4)cc(=O)oc23)CC1	-4	23428*	-1	-2	?
Cc1ccc(C)c(N(CC(=O)NC(C)(C)C)C(=O)CCC(=O)Nc2nccs2)c1	7	3325	-29	?	-3
COC(=O)CCC(=O)Nc1ccc(S(=O)(=O)Nc2cc(OC)nc(OC)n2)cc1	-3	3679	-3	-3	-2
